Test results as given in the supplement of paper PMC11732987, “Enantioselective OTUD7B fragment discovery through chemoproteomics screening and high-throughput optimisation” (Communications Chemistry, 2025).
Values without a mark were called inactive.

What was measured:
Assay in all cases: log2 ratio of Biotin-Ahx-Ub-VS probe labelling (compound/DMSO); higher = less target engagement, active = hit call of the paper (q ≤ 0.05, log2 ratio ≤ -1)
Settings in all cases: treatment time: 3 h
[1] = compound: ClCC(=O)NC1CCCc2ccccc12
How it was run: (§1)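 DUBs in HEK293T lysate were labelled with Biotin-Ahx-Ub-VS (0.5 µM final, 1 h) after a 3 h treatment with compound at 50 or 200 µM or with DMSO, done in triplicate on 495 µg of lysate per sample. NeutrAvidin-enriched proteins were digested with LysC and trypsin and run by diaPASEF LC-MS/MS. Median-normalised label-free quantities gave average base-two log ratios of compound to DMSO by unpaired t-test, restricted to proteins with at least 2 unique peptides.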

[2] = compound: ClCC(=O)NC1CCOc2ccc(Cl)cc12
How it was run: as §1

[3] = compound: ClCC(=O)NC1CCSc2ccccc12
How it was run: as §1

[4] = compound: ClCC(=O)N[C@H]1CCCc2ccccc12
How it was run: as §1

[5] = compound: Fc1ccc(N2CCN(c3nc4c(CN(C(CCl)=O)CC4)cn3)CC2)cc1.Cl.Cl
How it was run: as §1

Chain of UniProt Q01804 (Q01804 whole entry): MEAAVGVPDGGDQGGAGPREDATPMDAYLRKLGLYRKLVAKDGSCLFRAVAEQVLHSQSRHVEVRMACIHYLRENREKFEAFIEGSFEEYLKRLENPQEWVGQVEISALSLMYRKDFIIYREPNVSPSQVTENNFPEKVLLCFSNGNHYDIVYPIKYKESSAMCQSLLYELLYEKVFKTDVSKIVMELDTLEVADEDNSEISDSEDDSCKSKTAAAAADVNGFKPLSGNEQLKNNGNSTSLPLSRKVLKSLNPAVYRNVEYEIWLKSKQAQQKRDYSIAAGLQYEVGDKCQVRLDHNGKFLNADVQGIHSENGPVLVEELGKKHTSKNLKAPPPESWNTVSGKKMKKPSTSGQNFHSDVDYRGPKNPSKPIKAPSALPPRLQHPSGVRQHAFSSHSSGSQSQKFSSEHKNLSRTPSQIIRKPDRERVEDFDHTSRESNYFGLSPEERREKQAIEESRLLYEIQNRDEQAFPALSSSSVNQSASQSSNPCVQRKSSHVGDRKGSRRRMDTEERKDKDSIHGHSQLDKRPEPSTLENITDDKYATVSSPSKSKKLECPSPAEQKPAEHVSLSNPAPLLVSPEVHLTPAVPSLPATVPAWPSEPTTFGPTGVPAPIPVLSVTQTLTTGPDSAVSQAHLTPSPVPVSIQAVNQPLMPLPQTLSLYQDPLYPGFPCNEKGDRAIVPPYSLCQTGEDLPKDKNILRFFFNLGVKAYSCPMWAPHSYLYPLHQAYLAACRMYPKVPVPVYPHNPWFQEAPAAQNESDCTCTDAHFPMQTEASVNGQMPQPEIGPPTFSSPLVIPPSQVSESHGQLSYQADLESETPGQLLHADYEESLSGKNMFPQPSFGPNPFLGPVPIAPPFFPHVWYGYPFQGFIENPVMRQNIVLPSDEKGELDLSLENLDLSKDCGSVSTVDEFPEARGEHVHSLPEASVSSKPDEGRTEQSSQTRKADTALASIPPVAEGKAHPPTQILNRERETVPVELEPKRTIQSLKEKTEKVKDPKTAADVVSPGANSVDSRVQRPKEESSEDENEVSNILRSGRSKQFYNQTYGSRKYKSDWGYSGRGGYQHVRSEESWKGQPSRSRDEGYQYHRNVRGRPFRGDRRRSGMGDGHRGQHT
Chain of UniProt Q9UHP3 (Q9UHP3 whole entry): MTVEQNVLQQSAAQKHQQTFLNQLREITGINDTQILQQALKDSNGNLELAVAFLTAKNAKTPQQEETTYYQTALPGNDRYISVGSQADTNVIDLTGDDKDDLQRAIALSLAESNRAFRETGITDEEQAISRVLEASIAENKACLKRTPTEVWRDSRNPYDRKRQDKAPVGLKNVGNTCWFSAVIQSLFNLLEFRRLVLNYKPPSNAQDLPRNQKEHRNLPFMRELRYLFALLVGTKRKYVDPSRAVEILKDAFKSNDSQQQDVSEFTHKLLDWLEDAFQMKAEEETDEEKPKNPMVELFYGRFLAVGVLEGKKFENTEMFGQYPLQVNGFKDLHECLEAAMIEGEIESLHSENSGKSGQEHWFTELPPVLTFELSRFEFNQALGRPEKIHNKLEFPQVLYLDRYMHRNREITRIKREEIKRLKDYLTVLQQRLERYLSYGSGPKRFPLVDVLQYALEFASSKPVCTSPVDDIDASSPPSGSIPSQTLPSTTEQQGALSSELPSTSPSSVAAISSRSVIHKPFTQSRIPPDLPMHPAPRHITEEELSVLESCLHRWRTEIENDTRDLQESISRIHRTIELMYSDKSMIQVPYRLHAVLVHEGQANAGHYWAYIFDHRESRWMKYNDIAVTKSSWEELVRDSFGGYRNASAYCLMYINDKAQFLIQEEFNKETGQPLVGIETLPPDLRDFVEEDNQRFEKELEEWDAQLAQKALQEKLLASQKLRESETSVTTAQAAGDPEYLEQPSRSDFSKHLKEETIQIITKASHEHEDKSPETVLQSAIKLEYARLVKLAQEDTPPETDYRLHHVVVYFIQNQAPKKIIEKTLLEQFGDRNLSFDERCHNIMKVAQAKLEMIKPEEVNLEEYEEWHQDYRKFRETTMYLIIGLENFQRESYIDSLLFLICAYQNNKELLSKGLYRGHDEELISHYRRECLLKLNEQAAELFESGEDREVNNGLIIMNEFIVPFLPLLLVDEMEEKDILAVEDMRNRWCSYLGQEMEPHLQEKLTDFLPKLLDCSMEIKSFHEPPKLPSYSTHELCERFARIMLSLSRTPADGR
Chain of UniProt Q53GS9 (Q53GS9 whole entry): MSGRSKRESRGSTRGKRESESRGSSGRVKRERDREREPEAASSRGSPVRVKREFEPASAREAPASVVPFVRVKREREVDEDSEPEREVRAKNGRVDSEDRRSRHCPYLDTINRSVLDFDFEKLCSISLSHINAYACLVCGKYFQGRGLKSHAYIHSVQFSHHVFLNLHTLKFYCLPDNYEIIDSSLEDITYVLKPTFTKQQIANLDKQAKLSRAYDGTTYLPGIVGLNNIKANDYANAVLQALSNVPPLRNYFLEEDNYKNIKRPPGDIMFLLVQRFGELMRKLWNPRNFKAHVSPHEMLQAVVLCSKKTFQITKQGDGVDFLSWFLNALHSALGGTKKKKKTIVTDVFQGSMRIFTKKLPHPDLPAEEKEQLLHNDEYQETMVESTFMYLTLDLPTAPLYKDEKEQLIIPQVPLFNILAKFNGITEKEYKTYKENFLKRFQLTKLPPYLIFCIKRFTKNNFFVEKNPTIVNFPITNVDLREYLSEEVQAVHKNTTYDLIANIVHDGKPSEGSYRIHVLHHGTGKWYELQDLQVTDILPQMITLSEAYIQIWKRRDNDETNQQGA
Chain of UniProt Q9UGI0 (Q9UGI0 whole entry): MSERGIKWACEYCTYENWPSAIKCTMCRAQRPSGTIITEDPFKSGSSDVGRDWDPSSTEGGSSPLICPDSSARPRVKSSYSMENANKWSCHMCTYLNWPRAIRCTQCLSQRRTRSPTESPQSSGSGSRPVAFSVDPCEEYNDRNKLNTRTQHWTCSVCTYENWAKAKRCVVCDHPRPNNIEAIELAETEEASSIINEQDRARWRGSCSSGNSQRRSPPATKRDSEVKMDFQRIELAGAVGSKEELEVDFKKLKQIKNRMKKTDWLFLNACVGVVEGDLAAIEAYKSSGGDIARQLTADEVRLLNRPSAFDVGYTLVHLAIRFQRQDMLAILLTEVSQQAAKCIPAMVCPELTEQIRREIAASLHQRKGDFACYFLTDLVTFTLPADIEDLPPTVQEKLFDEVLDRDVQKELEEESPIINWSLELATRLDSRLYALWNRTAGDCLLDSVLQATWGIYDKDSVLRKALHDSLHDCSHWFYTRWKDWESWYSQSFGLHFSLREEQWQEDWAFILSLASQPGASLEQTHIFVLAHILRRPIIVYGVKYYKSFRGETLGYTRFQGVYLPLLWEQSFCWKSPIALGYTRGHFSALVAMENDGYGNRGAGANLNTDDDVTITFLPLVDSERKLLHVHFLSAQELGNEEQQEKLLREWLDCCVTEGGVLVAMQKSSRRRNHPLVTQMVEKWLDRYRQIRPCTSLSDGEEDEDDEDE
Chain of UniProt Q4G0A6 (Q4G0A6 whole entry): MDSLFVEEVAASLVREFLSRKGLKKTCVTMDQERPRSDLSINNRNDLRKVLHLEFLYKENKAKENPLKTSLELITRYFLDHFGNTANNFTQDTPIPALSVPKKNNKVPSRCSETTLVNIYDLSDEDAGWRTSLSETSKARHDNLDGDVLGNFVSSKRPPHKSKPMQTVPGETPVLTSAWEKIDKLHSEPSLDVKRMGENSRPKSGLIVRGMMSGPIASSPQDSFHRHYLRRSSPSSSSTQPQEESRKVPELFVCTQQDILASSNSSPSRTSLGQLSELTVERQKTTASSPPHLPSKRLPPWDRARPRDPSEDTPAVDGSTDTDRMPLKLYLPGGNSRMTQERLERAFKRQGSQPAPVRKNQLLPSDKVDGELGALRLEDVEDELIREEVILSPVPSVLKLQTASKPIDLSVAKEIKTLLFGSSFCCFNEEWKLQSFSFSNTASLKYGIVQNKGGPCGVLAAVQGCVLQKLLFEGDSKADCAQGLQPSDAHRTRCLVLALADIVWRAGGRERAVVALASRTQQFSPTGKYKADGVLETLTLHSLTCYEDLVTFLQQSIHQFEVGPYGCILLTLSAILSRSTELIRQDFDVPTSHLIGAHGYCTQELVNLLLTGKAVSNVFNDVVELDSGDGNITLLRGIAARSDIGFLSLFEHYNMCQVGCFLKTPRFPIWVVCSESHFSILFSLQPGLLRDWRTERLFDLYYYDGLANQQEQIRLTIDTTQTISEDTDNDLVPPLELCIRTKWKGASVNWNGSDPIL
Chain of UniProt Q8N6M0 (Q8N6M0 whole entry): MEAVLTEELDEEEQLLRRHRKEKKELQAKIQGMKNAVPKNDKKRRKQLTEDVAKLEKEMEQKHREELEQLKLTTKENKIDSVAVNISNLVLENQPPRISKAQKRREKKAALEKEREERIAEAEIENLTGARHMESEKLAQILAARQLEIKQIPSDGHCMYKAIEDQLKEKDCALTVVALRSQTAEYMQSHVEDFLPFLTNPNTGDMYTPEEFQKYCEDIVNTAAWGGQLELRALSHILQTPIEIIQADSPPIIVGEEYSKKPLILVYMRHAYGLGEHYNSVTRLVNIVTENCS
Chain of UniProt P54252 (P54252 whole entry): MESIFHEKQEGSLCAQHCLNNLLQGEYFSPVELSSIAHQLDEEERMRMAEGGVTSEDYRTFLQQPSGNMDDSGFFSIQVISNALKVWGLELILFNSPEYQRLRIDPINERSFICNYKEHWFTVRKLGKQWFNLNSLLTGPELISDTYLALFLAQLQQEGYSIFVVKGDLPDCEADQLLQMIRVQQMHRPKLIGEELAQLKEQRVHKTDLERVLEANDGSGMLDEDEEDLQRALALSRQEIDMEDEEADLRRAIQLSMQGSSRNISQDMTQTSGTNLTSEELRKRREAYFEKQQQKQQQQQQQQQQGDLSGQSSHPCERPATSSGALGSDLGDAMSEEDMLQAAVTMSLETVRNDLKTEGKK

Target | log2 ratio of Biotin-Ahx-Ub-VS probe labelling ([1]; compound concentration: 50uM) | log2 ratio of Biotin-Ahx-Ub-VS probe labelling ([1]; compound concentration: 200uM) | log2 ratio of Biotin-Ahx-Ub-VS probe labelling ([2]; compound concentration: 50uM) | log2 ratio of Biotin-Ahx-Ub-VS probe labelling ([2]; compound concentration: 200uM) | log2 ratio of Biotin-Ahx-Ub-VS probe labelling ([3]; compound concentration: 50uM) | log2 ratio of Biotin-Ahx-Ub-VS probe labelling ([3]; compound concentration: 200uM) | log2 ratio of Biotin-Ahx-Ub-VS probe labelling ([4]; compound concentration: 50uM) | log2 ratio of Biotin-Ahx-Ub-VS probe labelling ([4]; compound concentration: 200uM) | log2 ratio of Biotin-Ahx-Ub-VS probe labelling ([5]; compound concentration: 50uM) | log2 ratio of Biotin-Ahx-Ub-VS probe labelling ([5]; compound concentration: 200uM)
OTUD4 (UniProt Q01804) | -1.22 (active) | -1.53 (active) | -0.449 | -1.11 (active) | -1.2 (active) | -1.84 (active) | -1.48 (active) | -1.79 (active) | -0.0534 | -0.739
USP28 (UniProt Q96RU2) | -0.263 | -0.626 | -0.164 | -0.586 | -0.108 | -0.622 | -0.259 | -0.947 | -0.134 | -1.12 (active)
UniProt Q8TE49 | -1.68 (active) | -2.58 (active) | -0.472 | -2.17 (active) | -0.368 | -2.26 (active) | -2.07 (active) | -2.92 (active) | -0.151 | -1.37 (active)
MINDY4 (UniProt Q4G0A6) | 0.639 | -0.0583 | -0.0698 | 0.0712 | 0.832 | -0.691 | 0.216 | 0.204 | 0.258 | 0.516
UniProt Q9UGI0 | -0.0757 | -0.346 | -0.41 | -0.0672 | -0.265 | -0.226 | -0.182 | -0.337 | -0.0659 | -0.664
USP16 (UniProt Q9Y5T5) | -0.384 | -0.472 | -0.353 | -0.626 | -0.00515 | -0.114 | 0.221 | 0.339 | -0.277 | -0.62
PSMD7 (UniProt P51665) | -5.4 | -0.933 | -1.46 | 0.606 | 0.408 | 0.0589 | 1.77 | 0.0535 | -0.177 | -1.73
ALG13 (UniProt Q9NP73) | 0.298 | 0.114 | 0.599 | 0.0386 | 0.273 | -0.0598 | 0.244 | 0.344 | 0.0824 | 0.24
OTUD6B (UniProt Q8N6M0) | -0.12 | -0.0737 | -0.248 | -0.361 | 0.0363 | -0.296 | -0.00611 | -0.364 | -0.105 | -1.28 (active)
ATXN3 (UniProt P54252) | -0.0534 | -0.164 | -0.0955 | -0.25 | 0.24 | -0.293 | -0.316 | -0.596 | -0.648 | -2.72 (active)
PRPF8 (UniProt Q6P2Q9) | -0.0294 | -0.0682 | -0.217 | -0.0207 | 0.0298 | -0.0215 | 0.0787 | -0.0553 | -0.0417 | -0.137
USP25 (UniProt Q9UHP3) | -0.808 | 0.0737 | 0.221 | 0.509 | -0.0574 | -0.126 | -0.809 | -1.97 (active) | 0.382 | -1.03
UniProt Q9P2H5 | -0.0608 | 0.0712 | -0.42 | -0.205 | 0.0602 | -0.0405 | -0.178 | -0.0371 | -0.262 | -1.08 (active)
USP39 (UniProt Q53GS9) | -0.167 | -0.109 | -0.269 | -0.2 | -0.0242 | -0.138 | 0.0198 | -0.0406 | 0.0915 | -0.109
